The results in this text go back to PubChem BioAssay (NCI).

The structures appear in SMILES notation. This is part of a sample that, as a whole, favours compounds with a hit. Of some 83,000 tested, about 20% had one in any assay.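 Values shown are percent growth following 48 h exposure of cells in 96-well plates to a single concentration of compound; below 10 was considered active.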 A number with no mark means an inactive call. Active and inactive are the calls of the source.

Some test systems named below: SK-MEL-2 melanoma; EKVX NSCLC; SN12C renal; UO-31 renal; TK-10 renal; ACHN renal; CAKI-1 renal; A498 renal; CCRF-CEM leukemia; MOLT-4 leukemia; SR leukemia; RPMI-8226 leukemia; OVCAR-8 ovarian; OVCAR-5 ovarian; OVCAR-4 ovarian; SK-OV-3 ovarian; OVCAR-3 ovarian; HS 578T breast; NCI/ADR-RES ovarian; IGROV1 ovarian.
What all share (experiment): NCI-60 one-dose screen, 48 h (100 = growth as untreated, 0 = no growth, -100 = all killed)
Common to all, as to conditions: 10 µM unless noted

Take `Cc1ccc(NC(=O)C2CCC(CN3CCN(C)CC3)CC2)cc1Nc1nccc(-c2cccnc2)n1` (configuration not stated): the growth was 112% in the assay with SK-MEL-2 melanoma; 97.6% in the assay on EKVX NSCLC; 91.9% in the assay with SN12C renal; 83.3% in the assay with UO-31 renal; 121% with TK-10 renal; 94.9% in the assay with ACHN renal. Further, the growth in the assay with CAKI-1 renal was 95.5%; in the assay on A498 renal, 89.6%; in the assay with CCRF-CEM leukemia, 109%; with MOLT-4 leukemia, 89.8%; with SR leukemia, 90.9%; with RPMI-8226 leukemia, 96.6%. Further, the growth with OVCAR-8 ovarian was 111%; with OVCAR-5 ovarian it was 92%; with OVCAR-4 ovarian it was 108%; in the assay on SK-OV-3 ovarian, 110%; in the assay on OVCAR-3 ovarian, 103%; in the assay on HS 578T breast, 85.1%. Further, the growth in the assay with NCI/ADR-RES ovarian was 97.5%.

For `O=C1CC[C@H](c2ccc(O)c3c2C(=O)[C@@H]2O[C@@H]2C3=O)c2cccc(O)c21`, the growth was 69.5% in the assay on SK-MEL-2 melanoma; 102% in the assay on EKVX NSCLC; 54.6% in the assay on SN12C renal; -77.4% (active) in the assay with UO-31 renal; 3.89% (active) in the assay on TK-10 renal; -42% (active) in the assay on ACHN renal. For the same compound, the growth in the assay on CAKI-1 renal was 2.61% (active); with A498 renal, 85%; in the assay with CCRF-CEM leukemia, -2.85% (active); in the assay on MOLT-4 leukemia, 45.1%; in the assay with SR leukemia, 2.02% (active); with RPMI-8226 leukemia, -3.81% (active). The growth with OVCAR-8 ovarian was 43.5%; in the assay on OVCAR-5 ovarian, 99.6%; with OVCAR-4 ovarian, 72.4%; in the assay on IGROV1 ovarian it was 90%; in the assay with OVCAR-3 ovarian, -9.05% (active); with HS 578T breast, 98.4%. Moreover, the growth with NCI/ADR-RES ovarian is 90%.

Regarding `CCOc1cc2ncc(C#N)c(Nc3ccc(OCc4cccc(F)c4)c(Cl)c3)c2cc1NC(=O)CC1CCSS1` (configuration not stated), the growth with SK-MEL-2 melanoma is 25.9%; with EKVX NSCLC, 27.3%; in the assay on SN12C renal, 46%; in the assay with UO-31 renal, 39.3%; in the assay on TK-10 renal it was 38.6%; in the assay on ACHN renal, 59.7%. The growth in the assay on CAKI-1 renal was 43%; in the assay on A498 renal, 64%; in the assay with CCRF-CEM leukemia it was 9.64% (active); in the assay on MOLT-4 leukemia, -25.2% (active); with SR leukemia it was -9.65% (active); with RPMI-8226 leukemia, 62.4%. Moreover, the growth with OVCAR-8 ovarian was 44.2%; in the assay with OVCAR-5 ovarian, 84.1%; in the assay with SK-OV-3 ovarian, -93.6% (active); in the assay on OVCAR-3 ovarian it was 37.3%; in the assay with HS 578T breast it was 55.9%; in the assay with NCI/ADR-RES ovarian it was 78.9%.

For the compound `OC(c1cc2cc(Cl)c(Cl)cc2c2cc(C(F)(F)F)ccc12)C1CCCCN1` (configuration not stated), the growth in the assay on SK-MEL-2 melanoma is -54.2% (active); in the assay on EKVX NSCLC, -24.8% (active); in the assay with SN12C renal, -73.2% (active); in the assay on UO-31 renal it was -74.2% (active); in the assay with TK-10 renal, -75.2% (active); with ACHN renal, -82.5% (active). Besides, the growth with CAKI-1 renal is -46.4% (active); in the assay on A498 renal, 48.1%; with CCRF-CEM leukemia, -45% (active); in the assay on MOLT-4 leukemia, -60.3% (active); in the assay on SR leukemia it was -59.9% (active); with RPMI-8226 leukemia it was -37.1% (active). For the same compound, the growth is -71.3% (active) in the assay with OVCAR-8 ovarian; -41.6% (active) in the assay with OVCAR-5 ovarian; 34% with SK-OV-3 ovarian; -90.3% (active) in the assay with OVCAR-3 ovarian; -50.4% (active) with HS 578T breast; -79.1% (active) with NCI/ADR-RES ovarian.

As for `Cn1ccnc1C(=O)/C=C/c1ccccc1`, the growth with SK-MEL-2 melanoma was 46.9%; in the assay with EKVX NSCLC, -9.85% (active); with SN12C renal, 41.6%; in the assay with UO-31 renal, -33.7% (active); in the assay with TK-10 renal it was 15.3%; in the assay with ACHN renal it was 33%. Also, the growth was 11.7% with CAKI-1 renal; -15.9% (active) with A498 renal; 9.1% (active) with CCRF-CEM leukemia; 70% in the assay on MOLT-4 leukemia; 18.9% in the assay with SR leukemia; -8.79% (active) with RPMI-8226 leukemia. The growth in the assay with OVCAR-8 ovarian is 20.9%; in the assay on OVCAR-5 ovarian, 38.7%; in the assay on OVCAR-4 ovarian, 26.8%; with SK-OV-3 ovarian, 27.5%; with OVCAR-3 ovarian, 0.598% (active); in the assay on HS 578T breast it was -2.82% (active). For the same compound, in the assay with NCI/ADR-RES ovarian, the growth is 20.9%.

As for `OCc1ccc(N2CCc3cccc(F)c3C2)cc1Cl`, the growth is 91.1% [0.1 µM] in the assay with SK-MEL-2 melanoma; 104% [0.1 µM] in the assay on EKVX NSCLC; 92.9% [0.1 µM] with SN12C renal; 91.6% [0.1 µM] with UO-31 renal; -0.0842% [0.1 µM] (active) with TK-10 renal; 108% [0.1 µM] in the assay with ACHN renal. For the same compound, the growth with CAKI-1 renal was 63.5% [0.1 µM]; with A498 renal, -16.3% [0.1 µM] (active); in the assay with CCRF-CEM leukemia it was 96% [0.1 µM]; in the assay with MOLT-4 leukemia it was 100% [0.1 µM]; with SR leukemia, 87.6% [0.1 µM]; in the assay with RPMI-8226 leukemia it was 71.4% [0.1 µM]. For the same compound, the growth was 91.4% [0.1 µM] with OVCAR-8 ovarian; 32.7% [0.1 µM] with OVCAR-4 ovarian; 72.5% [0.1 µM] in the assay with SK-OV-3 ovarian; 21.2% [0.1 µM] in the assay with IGROV1 ovarian; 11.8% [0.1 µM] with OVCAR-3 ovarian; 99.2% [0.1 µM] in the assay on HS 578T breast. In addition, the growth in the assay on NCI/ADR-RES ovarian is 87% [0.1 µM].

With `CN(CCCCCl)P(=O)(OCc1ccc([N+](=O)[O-])o1)C(F)(F)c1ccc(CC(=O)NC[C@@H](O)/C=C\[C@@H](O)[C@H](CO)Cc2ccccc2)cc1` (some centres not stated), the growth is 66.5% with SK-MEL-2 melanoma; 99.3% in the assay with EKVX NSCLC; 98.8% with SN12C renal; 88.9% with UO-31 renal; 113% in the assay on TK-10 renal; 94% in the assay on ACHN renal. For the same compound, the growth in the assay with CAKI-1 renal was 104%; in the assay on A498 renal it was 83.8%; in the assay with CCRF-CEM leukemia, 70.7%; in the assay with MOLT-4 leukemia it was 93.5%; in the assay with SR leukemia it was 47.7%; in the assay on RPMI-8226 leukemia, 77.1%. Further, the growth was 95.1% in the assay with OVCAR-8 ovarian; 111% in the assay with OVCAR-5 ovarian; 95.2% with OVCAR-4 ovarian; 99.4% in the assay on IGROV1 ovarian; 107% with OVCAR-3 ovarian; 103% in the assay on HS 578T breast. Further, the growth in the assay on NCI/ADR-RES ovarian was 101%.

As to `CCCCC/C(C=C(C#N)C#N)=C/c1ccccc1`, the growth with SK-MEL-2 melanoma was 82.4%; in the assay with EKVX NSCLC, 106%; with SN12C renal, 81.1%; in the assay with UO-31 renal, 34.7%; with TK-10 renal, 105%; in the assay on ACHN renal, 41.6%. The growth with CAKI-1 renal was 81.4%; in the assay on A498 renal, 112%; in the assay on CCRF-CEM leukemia, 13.9%; in the assay with MOLT-4 leukemia it was 13.4%; with SR leukemia, 7.75% (active); with RPMI-8226 leukemia, -14.1% (active). Moreover, the growth in the assay with OVCAR-8 ovarian was 12.3%; in the assay on OVCAR-5 ovarian, 113%; in the assay with OVCAR-4 ovarian, 86.4%; in the assay on NCI/ADR-RES ovarian, 65%.
